An excerpt weighted towards active compounds, which were near 7.4% of everything screened.
ELG1 genotoxic: inducers of genotoxicity in HEK293T ELG1-luciferase cells; HEK293T ELG1-luciferase reporter, luminescence, 16 h; Potency, µM (titrated, usually from 46 µM), without a hit: top-dose activity change, positive = activation, hits mostly activators; actives 1.3% (n = 330,000); AID 504466; further: % of control where 0% means no effect; nearly all actives have a fitted effect of over 60% in size
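ELG1-luciferase HEK293T cells, 2,000/well; compound pinned in; 16 hr, 37 °C, 5% CO2; ONE-Glo, 30 min RT; luminescence on CCD imager.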
Rab9 prom act: activators of Rab9 promoter | Huh7 Rab9 promoter-luciferase reporter, luminescence, 24 h | Potency, µM (series often up to 9.22 µM), for the others: at the top dose activation, negative = inhibition, usual class: activators | actives 2.8% (n = 320,000) | AID 485297; further: % of control where 0% means no effect; nearly all actives have a fitted effect of over 60% in size
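Huh7 cells stably carrying Rab9 promoter–luciferase reporter, plated 1500 cells/well, compound added after 2 h and incubated 24 h at 37 °C; luciferase luminescence then read after 10 min with detection reagent.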
SMN2 splice enh: enhancers of SMN2 splice variant expression. HEK293 SMN2-luciferase splicing reporter, luminescence, 30-36 h. Potency, µM (doses to about 46.1 µM), for inactives: at the highest dose activity change, positive = activation, most hits filed as activators. actives 2.8% (n = 210,000); further: % of control where 0% means no effect; nearly all actives have a fitted effect of over 55% in size
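HEK293 cells carry an SMN2 […]–luciferase reporter in which exon 7 inclusion puts luciferase in frame. Cells were plated 10-12 h before compound addition, then incubated 30-36 h at 37C. ONE-Glo luminescence was read; sodium butyrate at 4.5 mM final served as control.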
FLuc modulator: inhibits or activates purified firefly luciferase, miR-21 counter-screen | P08659 | purified FLuc, Km substrates, luminescence inhibition | Potency, µM (top dose mostly 57.5 µM), inactives show top-dose activity change, negative = inhibition, most hits filed as inhibitors | actives 6.9% (n = 360,000) | AID 588342;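 further: plate controls were vehicle for no effect and reference inhibitor for full effect; nearly all actives have a fitted effect of over 55% in size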
Target sequence (P08659 whole entry, looked up): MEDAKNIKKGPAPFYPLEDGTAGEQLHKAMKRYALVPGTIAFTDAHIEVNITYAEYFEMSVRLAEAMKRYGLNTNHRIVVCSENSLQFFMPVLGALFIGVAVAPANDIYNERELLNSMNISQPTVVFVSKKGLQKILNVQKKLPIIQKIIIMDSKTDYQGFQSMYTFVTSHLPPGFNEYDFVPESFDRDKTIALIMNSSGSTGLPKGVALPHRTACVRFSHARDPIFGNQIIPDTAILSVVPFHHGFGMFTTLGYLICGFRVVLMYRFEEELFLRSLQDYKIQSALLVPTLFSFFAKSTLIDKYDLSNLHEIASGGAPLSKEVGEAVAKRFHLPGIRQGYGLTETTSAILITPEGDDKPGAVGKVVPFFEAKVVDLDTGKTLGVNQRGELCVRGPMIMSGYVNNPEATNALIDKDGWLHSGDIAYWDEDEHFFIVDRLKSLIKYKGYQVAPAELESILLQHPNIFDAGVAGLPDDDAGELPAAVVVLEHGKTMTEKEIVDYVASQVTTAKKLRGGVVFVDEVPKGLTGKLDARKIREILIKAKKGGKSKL
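Purified P. pyralis luciferase, 10 nM final, with Km-level 10 uM D-luciferin and 10 uM ATP in 50 mM Tris acetate pH 7.5, 10 mM Mg acetate, 0.01% Tween-20, 0.05% BSA; 6-point qHTS titration about 60 µM downward; luminescence read.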
NPC1 promoter act: activators of NPC1 promoter; AID 485313; Huh7 NPC1 promoter luciferase reporter, 24 h; actives 2.4% (n = 320,000); Potency, µM (series often up to 9.22 µM), for inactives: top-dose activation, usual class: activators; further: % of control where 0% means no effect; nearly all actives have a fitted effect of over 60% in size
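Stable NPC1-promoter luciferase Huh7 line; cpd (DMSO) 24 h, 37 °C, 5% CO2; Amplite luciferase reagent 10 min RT; luminescence readout. qHTS format.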
* hit, by the source's call; ? = inconclusive; nt = no result given; [ ] = another dose, or the depositor's remark. The call rests on the fitted dose curve; in most records, active means well fitted curve in the direction sought with a large enough effect; inconclusive means small, poorly fitted or top-dose-only effect, or another doubt; inactive means no such curve, though single readings can be large; an effect the other way counts as inactive or inconclusive. Potency means the concentration at half of the fitted maximal effect.

SMILES	ELG1 genotoxic	Rab9 prom act	SMN2 splice enh	FLuc modulator	NPC1 promoter act
CCCOc1cccc(-c2cc(-c3n[nH]c(=S)n3CC)c3ccccc3n2)c1	-3%	-2%	-13%	17µM*	-2%
O=Cc1cccc(OC(=O)c2ccc(Cl)cc2Cl)c1	12µM*	?	?	17µM*	?
COc1ccccc1NC(=O)C(=O)Nc1ccccn1	?	3.2µM*	16µM*	8.5µM*	4µM*
CCN(CC)c1ccc(C(=O)n2cnc3ccccc32)cc1	7%	?	2%	5.4µM*	?
Cc1ccc2sc(N3CCN(C(=O)C4COc5ccccc5O4)CC3)nc2c1C (centres undefined)	nt	nt	nt	-1%	nt
Cc1nc(-c2coc3c(O)c(O)ccc3c2=O)cs1	nt	nt	22µM*	nt	nt
COC(=O)c1cc(-c2ccc(OC)cc2)on1	1%	-7%	nt	8.5µM*	-1%
CCc1nnc(NS(=O)(=O)c2ccc(NC(=O)OC)cc2)s1	3%	-8%	-1%	4%	-1%
CCOC(=O)N1CCN(C(=O)c2ccccc2NC(=O)COc2ccccc2)CC1	-4%	4%	nt	-19%	22%
COc1cccc(-c2nnc(-c3ccco3)o2)c1	?	2.5µM*	11µM*	9.5µM*	2.5µM*
Cc1ccc(S(=O)(=O)N2CCOCC2)cc1C(=O)OCC(=O)c1ccc[nH]1	0%	-1%	nt	1%	-2%
Cc1ccc(NC(=O)C2OCCc3ccccc32)cc1C (centres undefined)	?	?	nt	15µM*	24%
COc1ccc2nc(-c3ccco3)c(-c3ccco3)nc2c1	?	?	5%	2.7µM*	18%
CCn1nc(C(=O)NCc2nnc3ccccn23)c2ccccc2c1=O	1%	-1%	nt	5%	-6%
COc1cc(/C=C2/C(=O)NN(c3ccc(F)cc3)C2=O)cc(Cl)c1O	0%	0%	nt	21µM*	-1%
COc1cccc(N=Nc2ccc3ccccc3c2O)c1	?	4µM*	nt	0.34µM*	?
COC(=O)[C@@H]1C[C@H]1[C@@H](N)c1ccccc1	nt	nt	-7%	nt	nt
Cc1nc2c(-c3ccccc3)cnn2c(N2CCOCC2)c1C	6.5µM*	1.3µM*	nt	3µM*	2.5µM*
O=C(CCNC(=O)c1ccco1)NCc1ccc(C(=O)O)cc1	-2%	nt	nt	nt	nt
C[C@@]12C(=O)N(CC3CCCO3)CC(=O)N1[C@H]1c3cc(Cl)ccc3OC[C@@H]1[C@@H]2c1ccccc1 (some centres undefined)	-6%	nt	nt	nt	nt
COc1ccc(OC)c(CCNC(=O)C(C)n2c(C)c3cnn(-c4ccccc4)c(=O)c3c2C)c1 (centres undefined)	nt	nt	-21%	1%	nt
COc1cccc2sc(NC(=O)c3ccc4c(c3)OCCO4)nc12	nt	nt	nt	0.95µM*	nt
Cc1cc(C(=O)CSc2cccc[n+]2[O-])c(C)n1-c1ccc(OC(F)F)cc1	8%	?	nt	15µM*	?
CSc1nc(NS(=O)(=O)c2ccc(F)cc2F)nn1C	-1%	1%	nt	4%	0%
Cn1c(=O)n(C)c2cc(C(=O)O)ccc21	-1%	4%	13%	3%	-2%
SMILES	ELG1 genotoxic	Rab9 prom act	SMN2 splice enh	FLuc modulator	NPC1 promoter act
CCOc1ccc(Nc2nc(N)nc(CCl)n2)cc1	10%	-53%	nt	3µM*	-43%
CCn1nc(C)c(/C=N/NC(=O)c2ccoc2C)c1C	?	?	?	12µM*	1.6µM*
c1ccncc1	nt	nt	-3%	nt	nt
COc1cc(/C=N/NC(=O)CCc2ccccc2)ccc1O	-2%	-1%	1%	?	-2%
Cc1cn2c(=O)cc(COc3ccc(Cl)cc3)nc2s1	nt	nt	6%	-6%	nt
O=C(Nc1cccc([N+](=O)[O-])c1)c1cc2ccccc2cc1O	15%	-40%	nt	0.95µM*	3%
Cc1ccc(CNC(=O)c2ccc3c(=O)[nH]c4c(C(=O)NCC5CCCO5)sc(=S)n4c3c2)cc1 (centres undefined)	-10%	1%	-5%	19µM*	-2%
Cc1ccc(Nc2cc(-n3cccn3)ncn2)c(C)c1	7.3µM*	2.5µM*	24%	11µM*	3.5µM*
CCOC(=O)C1CCC(CN(Cc2ccc(Cl)cc2)S(=O)(=O)c2ccc(F)c(C(=O)Nc3cccc(F)c3)c2)CC1 (centres undefined)	nt	nt	nt	2%	nt
Cc1ccc(C(=O)COC(=O)c2ccccc2N2C(=O)C3C4CCC(C4)C3C2=O)cc1C (centres undefined)	-1%	12%	-10%	12µM*	-3%
Cc1ccc2c(c1)COc1c3ccc(C(=O)NCC4CC4)cc3nn1-2	9%	?	nt	5.4µM*	1.3µM*
O=C(NCCc1ccccc1)c1ccc(Cn2c(SCc3ccccc3)nc3cccnc32)cc1	nt	nt	nt	6µM*	nt
COc1ccc(/C=C\C(=O)NCC(=O)N/N=C/c2ccc(O)cc2O)cc1	?	-1%	nt	?	-2%
O=C(Nc1cccn(Cc2ccc(F)cc2)c1=O)NC1CCCCC1	1%	-1%	-8%	?	0%
CCOC(=O)c1sc(-c2ccc(OC)cc2)cc1NC(C)=O	4%	22%	16µM*	-15%	26%
CS(=O)(=O)N1CCN(c2ccc(NC(=O)c3ccccc3)cc2)CC1	?	1.8µM*	10µM*	?	3.5µM*
N#C/C(=N\Nc1ccc(Cl)c(Cl)c1)C(=O)C1CC1	8%	?	nt	27µM*	?
CCOc1ncccc1C(=O)OCC(=O)c1ccccc1Br	4%	0%	17%	13µM*	1%
Cc1ccc(S(=O)(=O)NC(=O)Nc2ccc(N(C)C)cc2)cc1	?	?	nt	24µM*	5%
Cc1ccsc1/C=N/n1cnc2sc(C)c(C)c2c1=O	6%	?	21%	11µM*	?
CS(=O)(=O)c1ccc2nc(NC(=O)C3CCCO3)sc2c1 (centres undefined)	3%	1%	nt	-2%	-1%
Nc1nc(CCl)nc(Nc2ccccc2)n1	-11%	-48%	nt	?	-36%
O=C(Nc1ccc(-c2csc(-c3ccccc3)n2)cc1)c1ccccc1Cl	-2%	1%	-1%	?	-4%
O=C(N=Nc1c(O)[nH]c2ccccc12)c1ccco1	?	2µM*	nt	5.4µM*	3.5µM*
COc1ccccc1NC(=O)CSc1nnc(C2CCCCC2)n1-c1ccccc1	-11%	-11%	nt	0%	-8%
CCOC(=O)CSC(C)C(=O)Nc1nnc(C(C)C)s1 (centres undefined)	4%	-2%	-3%	2%	2%
Cc1ccc(N(C)S(=O)(=O)c2ccc3[nH]c(=O)ccc3c2)cc1	nt	nt	nt	8.5µM*	nt
